High-throughput results deposited in PubChem BioAssay by several laboratories.
This is a sample that favours compounds with a hit; in the whole collection about 3.8% have one here.
PrPC TRFRET: inhibitors of human cell surface prion protein PrPC; AID 720596; inhibition, % at 13.8 µM; actives 0.43% (n = 370,000); TR-FRET read-out; P04156; in the data active = inhibition above about 24%
FBA Mtb inh: Mtb fructose-bisphosphate aldolase inhibition | purified M. tuberculosis FBA, fluorescence read-out | inhibition, % at 1 µM | AID 588726 | P9WQA3 | actives 2.3% (n = 360,000); in the data active = inhibition above about 27%
Target sequence (P9WQA3 whole entry, looked up): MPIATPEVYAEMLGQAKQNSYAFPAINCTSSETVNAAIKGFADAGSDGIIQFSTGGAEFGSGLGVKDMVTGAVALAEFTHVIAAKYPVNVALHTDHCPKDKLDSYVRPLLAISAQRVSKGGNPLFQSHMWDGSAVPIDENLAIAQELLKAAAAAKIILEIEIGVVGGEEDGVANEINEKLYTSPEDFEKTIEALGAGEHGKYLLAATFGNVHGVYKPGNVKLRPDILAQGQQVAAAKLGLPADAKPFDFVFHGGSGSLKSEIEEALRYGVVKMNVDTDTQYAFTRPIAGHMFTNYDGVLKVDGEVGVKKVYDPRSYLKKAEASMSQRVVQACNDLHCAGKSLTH
Yp Topo-I inh: blocks Yersinia pestis topoisomerase I activity; Y. pestis Topo-I cleavage product accumulation, plate reader; actives 0.064% (n = 360,000); activity, % at 10 µM; AID 504884; in the data active = activity above about 50%, passing the limit was not always enough
PrP 5UTR inh: inhibition of PrP 5' UTR reporter expression; actives 0.35% (n = 340,000); cell-based PrP 5' UTR mRNA reporter, plate reader; inhibition, % (no concentration beside the values); in the data active = inhibition above about 52%
GDH-TPI counter: counter-screen for M. tuberculosis FBA inhibitors: GDH-TPI coupled enzymes; inhibition, % at 4.8 µM; actives 1.2% (n = 360,000); GDH-TPI coupled enzyme counterscreen, NADH absorbance; in the data active = inhibition above about 30%
Mtb hypoxia inh: Mtb hypoxia fluorescent reporter inhibition. M. tuberculosis hypoxia-regulated fluorescent reporter, fluorescence. fluorescence inhibition, % (test concentration not listed). actives 0.1% (n = 300,000); in the data active = fluorescence inhibition mostly above about 23%, no sharp cut-off; inactive = mostly below about 17%
Hits are given with their value.

How did COc1ccccc1-c1cc(C(=O)N/N=C/c2ccc(C)s2)c2ccccc2n1 do in these assays?
PrPC TRFRET: inactive; FBA Mtb inh: inactive; Yp Topo-I inh: inactive; PrP 5UTR inh: inactive; GDH-TPI counter: 36.8

How did O=C(NN=C1CCCc2c1[nH]c1ccc(Cl)cc21)c1ccncc1 do in these assays?
Mtb hypoxia inh: inactive

Results for Cc1ccc(CN2CCN(CC(=O)NN=Cc3ccccc3F)CC2)cc1 ?
Mtb hypoxia inh: inactive

Results for COc1ccc(OC)c(-n2c(C)cc(/C=C3\C(=N)N4N=C(CC(=O)N5CCOCC5)SC4=NC3=O)c2C)c1 ?
PrPC TRFRET: inactive; FBA Mtb inh: inactive; Yp Topo-I inh: inactive; PrP 5UTR inh: inactive; GDH-TPI counter: 31; Mtb hypoxia inh: inactive

What do the screens show for `O=c1[nH]c2ccccc2nc1-c1ccc(Cl)cc1`?
PrPC TRFRET: inactive; FBA Mtb inh: inactive; Yp Topo-I inh: inactive; PrP 5UTR inh: inactive; GDH-TPI counter: 38; Mtb hypoxia inh: inactive

How did CCCCCC(=O)NN=Cc1cc(Br)c(O)c(OC)c1 do in these assays?
Mtb hypoxia inh: inactive

What do the screens show for `Cc1cc(C)c([N+](=O)[O-])cc1-c1ccc(C=NNC(=O)c2nonc2N)o1`?
Mtb hypoxia inh: inactive

Results for c1cc(-c2cccs2)nc(-c2cccs2)c1 ?
PrPC TRFRET: inactive; FBA Mtb inh: inactive; Yp Topo-I inh: inactive; PrP 5UTR inh: inactive; GDH-TPI counter: inactive; Mtb hypoxia inh: inactive

How did O=C(O)c1ccc(/C=N/N2CCN(c3ccccc3)CC2)cc1 do in these assays?
PrPC TRFRET: inactive; FBA Mtb inh: inactive; Yp Topo-I inh: inactive; PrP 5UTR inh: inactive; GDH-TPI counter: inactive

How did C=CCn1c(=C(C#N)c2nnc3n2CCCCC3)sc(=Cc2ccc(F)cc2)c1=O do in these assays?
Mtb hypoxia inh: inactive

How did COc1ccc(C(C(=O)NC2CCCC2)N(C(=O)c2snc(-c3ccc(F)cc3)c2N)c2ccc(F)cc2)cc1 (stereo not drawn) do in these assays?
PrPC TRFRET: inactive; FBA Mtb inh: inactive; Yp Topo-I inh: inactive; PrP 5UTR inh: inactive; GDH-TPI counter: inactive; Mtb hypoxia inh: inactive

How did COc1cc(C(C#N)N2CCC(c3ccccc3)=N2)ccc1O (stereo not drawn) do in these assays?
PrPC TRFRET: inactive; FBA Mtb inh: inactive; Yp Topo-I inh: inactive; PrP 5UTR inh: inactive; GDH-TPI counter: 36; Mtb hypoxia inh: inactive

What do the screens show for `Cc1cc(C)c2c(N)c(C(=O)Nc3ccccc3Cl)sc2n1`?
PrPC TRFRET: inactive; FBA Mtb inh: 33; Yp Topo-I inh: inactive; GDH-TPI counter: inactive; Mtb hypoxia inh: inactive

How did CON=C(CNC(=O)c1ccc(Cl)cc1Cl)c1ccc(Cl)cc1 do in these assays?
Mtb hypoxia inh: inactive

Results for COc1ccc2ccccc2c1C=Nn1cnnc1 ?
Mtb hypoxia inh: inactive

What do the screens show for `COC(=O)C1=C(c2cc3ccccc3o2)CC2CCC1N2C(=O)N1CCC(C)CC1` (stereo not drawn)?
Mtb hypoxia inh: inactive

Results for Cc1ccc(S(=O)(=O)c2cc3c(=O)n4ccccc4nc3n(C3CCCC3)c2=N)cc1 ?
PrPC TRFRET: inactive; FBA Mtb inh: inactive; Yp Topo-I inh: inactive; PrP 5UTR inh: inactive; GDH-TPI counter: inactive; Mtb hypoxia inh: inactive

What do the screens show for `COc1ccc(C2CC(=O)C=C(c3cccc(Cl)c3)C2)cc1` (stereo not drawn)?
Mtb hypoxia inh: inactive

Results for Cc1c(OC(=O)CNC(=O)OC(C)(C)C)ccc2c3c(c(=O)oc12)CCC3 ?
PrPC TRFRET: inactive; FBA Mtb inh: 122; Yp Topo-I inh: inactive; PrP 5UTR inh: inactive; GDH-TPI counter: inactive; Mtb hypoxia inh: inactive

How did COc1ccccc1C(=O)NCC(=O)NN=C(C)Cc1ccccc1 do in these assays?
Mtb hypoxia inh: inactive

Results for Cc1cc(OC(C)C(=O)NCCCN2CCCC2=O)c2c(C)c(C)c(=O)oc2c1 (stereo not drawn) ?
PrPC TRFRET: inactive; FBA Mtb inh: 112; Yp Topo-I inh: inactive; PrP 5UTR inh: inactive; GDH-TPI counter: inactive; Mtb hypoxia inh: inactive

What do the screens show for `Cc1ccc2nc3c(cc(C(=O)NC4CCCC4)c(=N)n3C3CCCCC3)c(=O)n2c1`?
PrPC TRFRET: inactive; FBA Mtb inh: 134; Yp Topo-I inh: inactive; PrP 5UTR inh: inactive; GDH-TPI counter: inactive; Mtb hypoxia inh: inactive

Results for COc1ccccc1N1CCc2c(C)nc3c(OC)cccc3c21 ?
FBA Mtb inh: inactive; Yp Topo-I inh: inactive; PrP 5UTR inh: inactive; GDH-TPI counter: 46; Mtb hypoxia inh: inactive

What do the screens show for `COc1cc(/C=C2\SC(=O)NC2=O)ccc1OCC(=O)N1CCOCC1`?
PrPC TRFRET: inactive; FBA Mtb inh: inactive; Yp Topo-I inh: inactive; PrP 5UTR inh: inactive; GDH-TPI counter: 37; Mtb hypoxia inh: inactive

How did CCOC(=O)C1C2COc3ccc(Br)cc3C2N2C(=O)CN(Cc3ccc(OC)cc3)C(=O)[C@@]12C (stereo partly drawn) do in these assays?
Mtb hypoxia inh: inactive

What do the screens show for `C=CC[C@@H](CC/C=C/C=C/CC/C=C\[C@@H]1CSC([C@@H]2C[C@@H]2C)=N1)OC`?
FBA Mtb inh: inactive; Yp Topo-I inh: inactive; PrP 5UTR inh: 56; GDH-TPI counter: inactive; Mtb hypoxia inh: inactive

How did CS(=O)(=O)Nc1ccc(Oc2ncccn2)cc1 do in these assays?
PrPC TRFRET: inactive; FBA Mtb inh: inactive; Yp Topo-I inh: inactive; PrP 5UTR inh: inactive; GDH-TPI counter: inactive; Mtb hypoxia inh: inactive

How did CCS(=O)(=O)c1ccc(C=NNc2nc3ccccc3o2)cc1 do in these assays?
PrPC TRFRET: inactive; FBA Mtb inh: inactive; Yp Topo-I inh: inactive; PrP 5UTR inh: inactive; GDH-TPI counter: 37; Mtb hypoxia inh: inactive

How did O=C(O)Cc1ccc(C(=O)c2ccc(Cl)cc2Cl)s1 do in these assays?
PrPC TRFRET: inactive; FBA Mtb inh: inactive; Yp Topo-I inh: inactive; PrP 5UTR inh: inactive; GDH-TPI counter: inactive; Mtb hypoxia inh: inactive

What do the screens show for `N#C/C(=C\c1ccc(O)c(O)c1)C(=O)c1ccc(O)c(O)c1`?
PrPC TRFRET: inactive; FBA Mtb inh: inactive; Yp Topo-I inh: inactive; PrP 5UTR inh: inactive; GDH-TPI counter: 46

How did N#CC(=NNc1ccc(S(=O)(=O)N2CCOCC2)cc1)C(N)=S do in these assays?
Mtb hypoxia inh: inactive

Results for Cn1cc(C(=O)N/N=C/c2cccs2)c2ccccc21 ?
PrPC TRFRET: inactive; FBA Mtb inh: inactive; Yp Topo-I inh: inactive; PrP 5UTR inh: inactive; GDH-TPI counter: 43

Results for Cc1ccc(NC(=O)c2cnn(-c3ccccc3)c2NC(=O)c2ccco2)cc1 ?
PrPC TRFRET: inactive; FBA Mtb inh: 181; Yp Topo-I inh: inactive; PrP 5UTR inh: inactive; GDH-TPI counter: inactive

What do the screens show for `O=C(NN=Cc1ccc(Sc2ccccn2)o1)c1cccc(F)c1`?
Mtb hypoxia inh: inactive

How did COc1cc2c(cc1OC)-c1cc(N3CCc4ccccc43)nc(=O)n1CC2 do in these assays?
PrPC TRFRET: inactive; FBA Mtb inh: inactive; Yp Topo-I inh: inactive; PrP 5UTR inh: inactive; GDH-TPI counter: 43.4; Mtb hypoxia inh: inactive
